Results filed as inconclusive are left out. The source made the active and inactive calls. Unless noted, calls follow the shape of the dose curve; as a rule, active = well fitted curve in the direction sought with a large enough effect in the repeat runs; inconclusive = weak or mixed curves; inactive = no such curve, though single readings can be large; an effect the other way counts as inactive or inconclusive.
Tests used:
[1] = molecular target: Retinoic acid receptor RXR-alpha (Homo sapiens) (UniProt P19793); assay: qHTS assay to identify small molecule agonists of the RXR signaling pathway (AID 1159527; calls by dose curve; also: nearly all actives have a fitted effect of over 35% in size; also: potency is read from the fitted curve at half-maximal effect)
Sequence of Retinoic acid receptor RXR-alpha (Homo sapiens) (P19793 whole entry, looked up): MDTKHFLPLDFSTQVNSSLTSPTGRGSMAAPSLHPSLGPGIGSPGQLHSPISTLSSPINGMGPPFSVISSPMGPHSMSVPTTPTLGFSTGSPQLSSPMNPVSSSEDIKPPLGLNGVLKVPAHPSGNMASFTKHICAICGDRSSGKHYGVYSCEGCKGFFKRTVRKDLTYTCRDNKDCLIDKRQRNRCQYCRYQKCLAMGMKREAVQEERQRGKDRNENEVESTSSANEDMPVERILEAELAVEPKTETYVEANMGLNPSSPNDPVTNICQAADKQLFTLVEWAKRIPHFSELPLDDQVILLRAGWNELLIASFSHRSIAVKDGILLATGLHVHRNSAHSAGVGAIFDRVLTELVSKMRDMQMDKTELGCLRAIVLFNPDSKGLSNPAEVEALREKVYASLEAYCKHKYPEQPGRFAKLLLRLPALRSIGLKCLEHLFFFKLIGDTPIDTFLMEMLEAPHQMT
Procedure, shortened: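 Agonist-mode beta-lactamase reporter assay: HEK 293T RXR-alpha-UAS-bla cells treated 16 hr at 37 C with compounds, 9-cis retinoic acid as positive control. LiveBLAzer FRET substrate, 405 nm excitation, 460/530 nm emission.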

[2] = qHTS assay to identify small molecule agonists of the RXR signaling pathway - cell viability counter screen (AID 1159529); also: series mostly up to about 77 µM; nearly all actives have a fitted effect of over 50% in size
Procedure, shortened: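 CellTiter-Glo luminescence gave viability in the wells also read for beta-lactamase. Cells (RXR-alpha-UAS-bla HEK 293T, 2% charcoal-stripped FBS medium) had 5 hr plating, then 16 hr compound exposure at 37 C; tetraoctyl ammonium bromide served as positive control.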

[3] = qHTS assay to identify small molecule antagonists of the retinoid acid receptor (RAR) signaling pathway - cell viability counter screen (AID 1159551); also: nearly all actives have a fitted effect of over 35% in size
Procedure, shortened: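 In this counter screen, the RARE-luciferase line C3RL4 was exposed for 6 h at 37 C and 5% CO2 to compounds with retinol at 1 uM final. Cellular ATP, read by luminescence, served as the viability measure.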

[4] = qHTS assay to identify small molecule antagonists of the retinoic acid receptor (RAR) signaling pathway (AID 1159552; also: nearly all actives have a fitted effect of over 50% in size)
Procedure, shortened: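 Luminescent RARE reporter read-out in C3RL4 cells: 6 hr co-treatment at 37 C of test compounds with retinol at 1 uM final. Cells plated overnight beforehand; luciferase reagent incubated 30 min at room temperature before reading.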

[5] = qHTS assay to identify small molecule agonists of the retinoic acid receptor (RAR) signaling pathway (AID 1159553)
Procedure, shortened: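 In this cell-based screen, 1,000 C3RL4 cells per well were cultured overnight, dosed with test chemicals in DMSO for 6 hr, and assessed for RARE luciferase luminescence.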

[6] = qHTS assay to identify small molecule antagonists of the estrogen related receptor (ERR) signaling pathway - cell viability counter screen (AID 1224818); also: series mostly up to about 46 µM
Procedure, shortened: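 Viability of ERR cells, CellTiter-Fluor fluorescence; 17.5 h compound exposure at 37 C, DMSO vehicle; 30 min reagent incubation at 37 C/5% CO2.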

[7] = qHTS assay to identify small molecule antagonists of the estrogen related receptor (ERR) signaling pathway (AID 1224819;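 also: luminescence from an ERR-driven luciferase reporter measured with One-Glo reagent; series mostly up to about 46 µM; nearly all actives have a fitted effect of over 50% in size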)
Procedure, shortened: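 Seed ERR cells 2,000/well; rest 6 h at 37 C/5% CO2; pin compounds in DMSO; incubate 18 h at 37 C; add One-Glo; wait 30 min at room temperature; measure luminescence.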

[8] = qHTS assay to identify small molecule agonists of the estrogen related receptor (ERR) signaling pathway (AID 1224820)
Procedure, shortened: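 Following a 6 h settling period, 2,000 ERR cells per well receive DMSO-dissolved compounds by pin tool and incubate 18 h at 37 C; agonist activity is scored from One-Glo luminescence read 30 min post-addition.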

[9] = tested on: estrogen-related receptor alpha (ERRalpha) with PGC-1alpha coactivator, human; assay: qHTS assay to identify small molecule antagonists of the estrogen related receptor signaling pathway with the pleiotropic PPARgamma coactivator (PGC) (AID 1224821; calls by dose curve;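 also: series mostly up to about 46 µM; lower luminescence signal means antagonism of PGC/ERR signalling; nearly all actives have a fitted effect of over 50% in size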)
Procedure, shortened: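 Screening used NTP's PGC/ERR cells, dosed via pin tool with compound in DMSO alongside positive and negative controls. After 18 h at 37 C, One-Glo reagent sat 30 min at room temperature before luminescence detection.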

[10] = qHTS assay to identify small molecule agonists of the estrogen related receptor signaling pathway with the pleiotropic PPARgamma coactivator (PGC) (AID 1224823)
Procedure, shortened: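 In this quantitative high-throughput screen, an 18 h, 37 C treatment of PGC/ERR cells with compounds in DMSO preceded a One-Glo luminescence read taken after 30 min at room temperature.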
% is scaled to controls: 0 for no effect and ±100 for the full control effect.

CCCCCCC
inactive: Potency [1] | Potency [2] | outcome [3] | Potency [4] | Potency [5]

OC[C@H]1O[C@@H](O[C@H]2[C@H](O)[C@@H](O)[C@H](O)O[C@@H]2CO)[C@H](O)[C@@H](O)[C@H]1O
inactive: Potency [1] | Potency [2] | outcome [3] | Potency [4] | Potency [5]

O=C(O[C@@H](C(=O)O)[C@@H](OC(=O)c1ccccc1)C(=O)O)c1ccccc1
inactive: Potency [1] | Potency [2] | outcome [3] | Potency [4] | Potency [5]

C=C(C)C(=O)OCCOP(=O)(O)O
inactive: Potency [1] | Potency [2] | outcome [3] | Potency [4] | Potency [5]

COC(=O)c1ccc(OC)cc1
inactive: Potency [1] | Potency [2] | outcome [3] | Potency [4] | Potency [5]

Cc1ccsc1C(=CCCN1CCC[C@@H](C(=O)O)C1)c1sccc1C
inactive: Potency [1] | Potency [2] | outcome [3] | Potency [5]

CO[Si](C)(C)OC
inactive: Potency [1] | Potency [2] | outcome [3] | Potency [4] | Potency [5]

COc1nc(C)nc(NC(=O)NS(=O)(=O)c2ccccc2OCCCl)n1
inactive: Potency [1] | Potency [2] | outcome [3] | Potency [4] | Potency [5]

CC(=O)OC(C)OC(C)=O
active: Potency [1] 2.01 µM
inactive: Potency [2] | outcome [3] | Potency [4] | Potency [5]

CCCN(CCC)C(=O)C(CCC(=O)O)NC(=O)c1ccccc1 (stereo unspecified)
inactive: Potency [1] | Potency [2] | outcome [3] | Potency [4] | Potency [5] | outcome [6] | outcome [7] | outcome [8] | outcome [9] | outcome [10]

CC(C)Nc1nc(N)nc(Cl)n1
inactive: Potency [1] | Potency [2] | outcome [3] | Potency [5]

Cc1nnc(SCC2=C(C(=O)O)N3C(=O)[C@@H](NC(=O)Cn4cnnn4)[C@H]3SC2)s1
inactive: Potency [1] | Potency [2] | outcome [3] | Potency [4] | Potency [5] | outcome [6]

OCCN(CCO)CCN(CCO)CCO
inactive: Potency [1] | Potency [2] | outcome [3] | Potency [4] | Potency [5]

CC(C)S
inactive: Potency [1] | Potency [2] | outcome [3] | Potency [5]

NC(=O)Cc1cccc(C(=O)c2ccccc2)c1N
inactive: Potency [1] | Potency [2] | outcome [3] | Potency [5]

O=C1CCCc2ccccc21
inactive: Potency [2] | outcome [3] | Potency [4] | Potency [5]
active: Potency [1] 6.99 µM

CCN1CC(CCN2CCOCC2)C(c2ccccc2)(c2ccccc2)C1=O (stereo unspecified)
inactive: Potency [1] | Potency [2] | outcome [3] | Potency [4] | Potency [5]

CC(C)NCC(O)COc1ccc(CCOCC2CC2)cc1 (stereo unspecified)
inactive: Potency [1] | Potency [2] | outcome [3] | Potency [4] | Potency [5] | outcome [6]

CS(=O)(=O)c1ccc([C@@H](O)[C@@H](CF)NC(=O)C(Cl)Cl)cc1
inactive: Potency [1] | Potency [2] | outcome [3] | Potency [4] | Potency [5]

CC(CNC1CCCCC1)OC(=O)c1ccccc1 (stereo unspecified)
inactive: Potency [1] | Potency [2] | outcome [3] | Potency [4] | Potency [5]

O=C(O)CN(CCN(CC(=O)O)CC(=O)O)CCN(CC(=O)O)CC(=O)O
inactive: activation [1] 6.5% [at 15.8 µM] | activity change, negative = cytotoxicity [2] 2.65% [at 15.8 µM] | activity change, negative = cytotoxicity [3] 4.77% [at 19 µM] | activity, negative = inhibition [4] -10.7% [at 19 µM] | Potency [5] | outcome [6] | outcome [7] | outcome [8] | outcome [9] | outcome [10]

O=[N+]([O-])c1nccn1CO[C@@H](CO)[C@H](O)CO
inactive: Potency [1] | Potency [2] | outcome [3] | Potency [5]

CC1(C)S[C@@H]2[C@H](NC(=O)C(C(=O)O)c3ccccc3)C(=O)N2[C@H]1C(=O)O (stereo partly specified)
inactive: Potency [1] | Potency [2] | outcome [3] | Potency [5]

CO[C@@]1(NC(=O)CSCC#N)C(=O)N2C(C(=O)O)=C(CSc3nnnn3C)CS[C@@H]21
inactive: Potency [1] | Potency [2] | outcome [3] | Potency [4] | Potency [5] | outcome [6]

CCOc1ccc(NC(N)=O)cc1
inactive: Potency [1] | Potency [2] | outcome [3] | Potency [4] | Potency [5]

Cc1cn([C@@H]2O[C@H](CO)[C@@H](O)[C@@H]2F)c(=O)[nH]c1=O
inactive: Potency [1] | Potency [2] | outcome [3] | Potency [5]

OCCN1CCN(CCO)CC1
inactive: Potency [1] | Potency [2] | outcome [3] | Potency [5]

N#Cc1ccc(C(c2ccc(C#N)cc2)n2cncn2)cc1
inactive: Potency [1] | Potency [2] | outcome [3] | Potency [5]

COC(C)CCO (stereo unspecified)
inactive: Potency [1] | Potency [2] | outcome [3] | Potency [5]

COc1ccccc1N1CCN(CCCNc2cc(=O)n(C)c(=O)n2C)CC1
inactive: Potency [1] | Potency [2] | outcome [3] | Potency [4] | Potency [5] | outcome [6] | outcome [7] | outcome [8] | outcome [9] | outcome [10]

COC(=O)N[C@H](C(=O)N[C@@H](Cc1ccccc1)[C@@H](O)CN(Cc1ccc(-c2ccccn2)cc1)NC(=O)[C@@H](NC(=O)OC)C(C)(C)C)C(C)(C)C
inactive: Potency [1] | Potency [2] | outcome [3] | Potency [4] | Potency [5]

O=C1CCCCC1C1CCCCC1 (stereo unspecified)
inactive: Potency [1] | Potency [2] | outcome [3] | Potency [5]

CC1(C)C(=O)N(Cl)C(=O)N1Br
inactive: Potency [1] | Potency [2] | outcome [3] | Potency [4] | Potency [5]

CCC1(C)NC(=O)NC1=O (stereo unspecified)
inactive: Potency [1] | Potency [2] | outcome [3] | Potency [4] | Potency [5]

CCCCNCCCC
inactive: Potency [1] | Potency [2] | outcome [3] | Potency [5]

O=c1[nH]c(=O)n([C@H]2C[C@H](O)[C@@H](CO)O2)cc1C(F)(F)F
inactive: Potency [1] | Potency [2] | outcome [3] | Potency [4] | Potency [5]

— PubChem BioAssay (Tox21)
